Measured values from PubChem BioAssay AID686978 (National Center for Advancing Translational Sciences (NCATS), 2013).
Where “and” joins values, the source holds several entries; their conditions need not be identical. Equal entries are not always repeated. Hit rate of the full screen: of about 420,000 compounds, about 64,000 (15%) were called active. Inconclusive results (about 27%) are left out. Only a sample is shown. Values without a mark were called inactive. Calls follow the shape of the dose curve; as a rule, active = well fitted inhibition curve with a large enough effect; inconclusive = small, poorly fitted or top-dose-only effect; inactive = flat fitted curve, though single readings scatter. Peptide text beside a SMILES is read from it. * marks the point of attachment. Bz = O=C(c1ccccc1)*

Test: qHTS for Inhibitors of human tyrosyl-DNA phosphodiesterase 1 (TDP1): qHTS in cells in absence of CPT; also: nearly all actives have a fitted effect of over 55% in size
Conditions: DT40 Tdp1-/- hTDP1 cells, no CPT, ATP luminescence, 48 h; activity change, negative = growth inhibition: at 46.2 µM (top of the series)
In short: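 DT40 Tdp1-/-;hTDP1 cells, no CPT (DMSO vehicle only), 400 cells/well; compounds pin-transferred; ≥48 hr, 37 °C; CellTiter-Glo 30 min RT dark, luminescence read.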
% is scaled to controls: 0 for no effect and ±100 for the full control effect; potency is read from the fitted curve at half-maximal effect.

In order of rising “activity change, negative = growth inhibition” value:
1. CCOc1ccc(-n2c(SCC(N)=O)nnc2-c2ccco2)cc1  -102%
2. CCCC(=O)Nc1cccc(-c2cn3ccsc3n2)c1  -28.8%
3. COc1cc2c(C(=O)N(C)c3cc(Cl)ccc3OC)cn(C)c(=O)c2cc1OC  -28.8%
4. CCOc1ccc(NC(=O)CCC(=O)NNC(=O)NC2CCCCC2)cc1  -28.5%
5. Cc1ccc(NS(=O)(=O)c2ccc(-c3coc(C)n3)cc2)c(C)c1  -28.1%
6. Cn1ncc2c(Nc3cccc4ccccc34)ncnc21  -26.8%
7. CC(C(=O)N(C)CC(=O)Nc1ccccc1C(F)(F)F)N1C(=O)c2ccccc2C1=O (stereo unspecified)  -26.8%
8. CCNC(=O)COC(=O)/C=C/c1c(C)nn(Cc2cccc(OC)c2)c1Cl  -26.6%
9. CCC(CC)NC(=O)CSc1nnc(-c2c[nH]c3ccccc23)o1  -25.7%
10. O=C(O)c1ccc(F)c(S(=O)(=O)Nc2ccccc2)c1  -25.1%
11. COc1ccc(-n2nnnc2-c2nc3ccccc3s2)cc1  -24.7%
12. O=C(Nc1ccc2c(c1)OCCO2)C1CCCC1  -24.7%
13. CCN(CC)S(=O)(=O)c1ccc(-c2cn3ccc(C)cc3n2)cc1  -23.4%
14. O=C(CSc1ccccn1)N1CCN(S(=O)(=O)c2ccc(Cl)cc2)CC1  -22.9%
15. CN(C)c1nc(N)nc(Cn2nnc(-c3ccc(C(F)(F)F)cc3)n2)n1  -22.4%
16. Cc1ccc(NC(=O)N2CCC(C(=O)NCc3ccc(F)cc3)CC2)cc1  -21.1%
17. O=C(COC(=O)C1CCN(S(=O)(=O)c2ccc3c(c2)OCCO3)CC1)Nc1ccccc1OC(F)F  -20.5%
18. COc1ccc(NC(=O)Nc2ccc3nc(C)c(C)nc3c2)cc1  -20.1%
19. CS(=O)(=O)Nc1cccc(-c2cn3ccccc3n2)c1  -17.7%
20. Cc1cc(OCc2ccc(C(=O)Nc3ccc(C(=O)O)cc3)o2)ccc1Cl  -17.3%
21. O=C(NCc1ccccn1)c1cc(Br)ccc1Cl  -17.2%
22. O=Cc1c(Nc2ccccc2Cl)nc2ccccn2c1=O  -16.3%
23. COC(=O)c1c(OCc2ccc(F)cc2)cc(=O)n2c1CCN(Cc1ccc3cccnc3c1)CC2  -16.2%
24. CCc1ccc(CNC(=O)C2CCN(c3nn4cc(-c5ccc(F)cc5)nc4s3)CC2)cc1  -16.1%
25. CC(=O)Oc1ccc(C)cc1N1C(=O)c2ccc(C(=O)O)cc2C1=O  -15.5%
26. COc1ccc(NC(=O)C2CCC(CNc3c(N4CCCCC4)c(=O)c3=O)CC2)c(OC)c1 (stereo unspecified)  -15.1%
27. O=C(C1CCCO1)N(c1ccc(F)cc1)C1C=CS(=O)(=O)C1 (stereo unspecified)  -14.6%
28. O=C(COc1nc2ccccc2nc1N1CCOCC1)NCC(F)(F)F  -14.5%
29. O=c1[nH]c(N2CCOCC2)nc2ccccc12  -13.4%
30. Cc1ccc(F)c(S(=O)(=O)NC(=O)C2(C)CCN2C(=O)c2ccco2)c1 (stereo unspecified)  -13.3%
31. Cc1ccc(-n2c(SCC(=O)Nc3ccc4c(c3)OCO4)nnc2-c2ccccn2)cc1  -12.9%
32. O=C(COC(=O)c1ccc(NS(=O)(=O)c2cccs2)cc1O)Nc1ccc(F)cc1  -12.5%
33. CC1=NC2(CCCc3c2no[n+]3[O-])N(O)C1(C)C (stereo unspecified)  -12%
34. CCOc1ccccc1NC(=O)C1CCC(CNc2c(N3CCOCC3)c(=O)c2=O)CC1 (stereo unspecified)  -11.8%
35. Cc1ccc(NC(=O)CN2CCC(C(N)=O)CC2)cc1[N+](=O)[O-]  -11.3%
36. COc1ccc(Br)cc1/C=N/Nc1ccc(Cl)c(C(=O)O)c1  -11.1%
37. CC1(c2ccccc2)NC(=O)N(CC(=O)N2CC(=O)Nc3ccccc32)C1=O (stereo unspecified)  -10.4%
38. Nc1ncnc2c1ncn2[C@@H]1O[C@H](CNS(=O)(=O)c2ccc(-c3ccno3)s2)[C@@H](O)[C@H]1O  -10.2%
39. Cc1ccc(C(=O)Nc2cccc3ncccc23)cc1[N+](=O)[O-]  -9.15%
40. COc1ccc(NC(=O)Nc2cccc3cccnc23)cc1  -8.75%
41. O=C(OCC(=O)N1CCOCC1)c1ccc2ccccc2c1  -8.74%
42. COc1cccc2c1OCC(CN1CCN(C3CCCCC3)C(CCO)C1)=C2 (stereo unspecified)  -8.3%
43. CCCC(NS(=O)(=O)c1ccc(OC)cc1)C(=O)O (stereo unspecified)  -6.51%
44. CCOC(=O)CNC(=O)CSc1ncccc1-c1nc2ccccc2[nH]1  -6.06%
45. COc1ccc(S(=O)(=O)NCCSc2nnnn2-c2ccccc2)cc1  -4.54%
46. COC(=O)c1ccc(COC(=O)c2c(C)nn(Cc3ccccc3Cl)c2Cl)o1  -4.36%
47. CSCCC(NC(=O)COc1ccccc1)C(=O)N(C)CC(=O)Nc1ccc(C)cc1 (stereo unspecified)  -4.34%
48. Cc1ccc(-c2c3c(=O)n(C)c(=O)n(C)c3cn2-c2ccccc2O)cc1  -4.34%
49. COc1ccc(C(=O)CN2C(=O)NC(C)(c3ccc(C)cc3)C2=O)cc1OC (stereo unspecified)  -4.31%
50. O=C(NCc1ccccc1Cl)C1CCN(S(=O)(=O)N2CCOCC2)CC1  -4.3%
51. O=C(Nc1ccccc1Cl)Nc1cccc2cccnc12  -2.9%
52. Cc1cc(NS(=O)(=O)c2ccccc2)no1  -2.46%
53. CCc1cccc(OC2OC(CO)C(O)C(O)C2NC(C)=O)c1 (stereo unspecified)  -2.2%
54. CO/N=C(\C(=O)N[C@@H]1C(=O)N2C(C(=O)O)=CCS[C@H]12)c1csc(N)n1  -2.2%
55. CC1CCN(CCC(=O)Nc2ccccc2)CC1  -1.21%
56. O=C(COC(=O)C1CC2CCCC(C1)C2=O)NC(=O)c1ccccc1 (stereo unspecified)  -1.16%
57. COc1ccc(OCCCC(=O)NCCc2ccccc2)cc1  -0.81%
58. O=C(CCn1ccc([N+](=O)[O-])n1)Nc1nccs1  -0.635%
59. O=S(=O)(NCCc1ccncc1)c1ccccc1  -0.539%
60. COc1ccc(Nc2nc(=O)[nH]nc2C)cc1  -0.528%
61. O=C(c1ccccc1F)N1CCN(S(=O)(=O)c2ccc(Br)cc2)CC1  -0.0728%
62. Cc1cc(NC(=O)COC(=O)c2ccc(F)c(S(=O)(=O)N3CCOCC3)c2)no1  0.35%
63. COc1ccc(CNC(=O)C(NS(=O)(=O)c2cccc3nsnc23)C(C)C)cc1 (stereo unspecified)  0.675%
64. Cc1ccc(C(=O)Nc2ccc(C(=O)O)cc2)cc1S(=O)(=O)Nc1ccccc1  0.751%
65. COc1ccc(NC(=S)N2CCCC(CO)C2)c(OC)c1 (stereo unspecified)  1.5%
66. O=C(NCc1cccc(Cl)c1)C1CCN(c2nnc(N3CCCC3=O)s2)CC1  1.66%
67. Cc1ccc(N=Nc2c(C)[nH]n(-c3ccccc3)c2=O)cc1  1.78%
68. CC12CN3CCN(CC(C3)/C1=N\NC(=O)c1ccccc1N)C2  2.03%
69. O=C(O)C1CCCN1S(=O)(=O)c1ccc(Br)cc1 (stereo unspecified)  2.25%
70. O=C(NC(Cc1ccccc1)C(=O)N1CCCC1C(=O)O)c1ccccc1 (stereo not drawn) (Bz-Phe-Pro-OH; configuration not given here)  2.72%
71. CC(C)CCNC(=O)CSc1nc2ccccc2nc1Cc1ccc(Cl)cc1  2.89%
72. Cc1ccc(Cl)cc1NC(=O)NC1COc2ccccc2C1 (stereo unspecified)  3.25%
73. C/C(=N/OC(=O)c1ccc(Br)cc1)c1ccc(C)cc1  4.62%
74. CCn1c(SCC(=O)Nc2ccc(S(=O)(=O)Nc3onc(C)c3C)cc2)nnc1-c1ccccc1  4.75%
75. O=C1CC2(CCCC2)Oc2ccc(Cl)cc21  5.04%
76. COc1ccc(CCNS(=O)(=O)c2cccc([N+](=O)[O-])c2)cc1  5.04%
77. COc1ccc(NC(=O)CSc2nnnn2-c2cccc(OC)c2)cc1  6.93%
78. Cc1ccc2c(NC(=O)C3CC3)cccc2n1  6.95%
79. Cc1cc[n+](-c2[nH]c(=O)sc2/C=N/NC(=O)c2ccccc2[O-])cc1C  7.5%
80. O=C(O)C(NS(=O)(=O)c1cccc2nsnc12)c1ccccc1 (stereo unspecified)  9.14%
81. COc1ccc(C23NCCN2C(=O)c2ccccc23)cc1 (stereo unspecified)  11%
82. CCOC(CNC(=O)C(=O)NCC(c1ccco1)N1CCN(c2ccc(OC)cc2)CC1)OCC (stereo unspecified)  11.3%
83. Cc1c(S(=O)(=O)NCc2ccccc2)c(=O)n(C)c(=O)n1C  11.6%
84. COc1ccc(S(=O)(=O)N2CCCC2CNC(=O)C(=O)NC2CC2)cc1 (stereo unspecified)  11.9%
85. Cc1cn(C)c(=O)n(C)c1=O  12.7%
86. C/C(N)=C(\C#N)C(=O)NCCc1ccccn1  14.5%
87. C/C(=N/NS(=O)(=O)c1ccccc1)c1ccc(NC(=O)C(F)(F)F)cc1  17.1%
88. COc1ccc(CNC(=O)CCN2C(=O)c3ccccc3C2=O)cc1  19.1%

With `CCCS(=O)(=O)Nc1cccc(-c2cn3ccsc3n2)c1` the Potency was 25.9 µM (active).
In the case of `CCOC(=O)c1cccc(NC(=O)C(Cc2ccccc2)NS(=O)(=O)c2cccc3nsnc23)c1` (stereo unspecified), the Potency is reported as 23.1 µM (active).
With `O=C(Nc1ccccc1)Oc1cccc2cccnc12` the Potency was 1.03 µM (active).
In the case of `COc1ccc(S(=O)(=O)NCCc2cc3ccc(C)c(C)c3[nH]c2=O)cc1`, the Potency is reported as 8.2 µM (active) and 23.1 µM (active).
With `CCOc1cccc(-n2nnnc2-c2ccc(OC)cc2)c1` the Potency was 2.91 µM (active).
With `Cc1cccc(CSc2ccc(-c3cccs3)nn2)c1` the Potency was “inactive”.
In the case of `O=S(=O)(c1ccc(Br)cc1)n1ccc2ccccc21`, the Potency is reported as 18.4 µM (active).
For `COc1ccc(CCNCc2c(-c3ccccc3)n(C)c3ccccc23)cc1`, the Potency was 16.4 µM (active).
With `Cc1[nH]n(-c2ccccc2)c(=O)c1/C=N/NC(=O)c1ccoc1C` the Potency was 1.84 µM (active).
In the case of `c1ccc(Nc2nc(N3CCOCC3)c3ccccc3n2)cc1`, the Potency is reported as 16.4 µM (active).
For `Cc1ccc(/C=C(\C#N)C(=O)Nc2cccc3ncccc23)o1`, the Potency was 25.9 µM (active).
For `Cn1c(=O)c2c(-c3ccccc3Br)n(Cc3ccccc3)cc2n(C)c1=O`, the Potency was 18.4 µM (active).
With `Cc1ccc(C(=O)Nc2ccccc2-c2ccccc2)cc1S(=O)(=O)Nc1ccccc1` the Potency was 14.6 µM (active).
For `CC[n+]1cc(C)ccc1/C=C/c1ccc(N(C)C)cc1`, the Potency was 0.0259 µM (active).
With `Cc1ccc(-c2c3c(=O)n(C)c(=O)n(C)c3cn2-n2cnnc2)cc1` the Potency was 20.6 µM (active).
For `COc1ccc(Nc2cc(Sc3ccc(OC)cc3)ncn2)cc1`, the Potency was 16.4 µM (active).
For `COc1ccc(C)cc1-n1c(-c2ccc(C)cc2)cc2c1CC(C)(C)CC2=O`, the Potency was 8.2 µM (active).
With `Cc1c(CCO)sc[n+]1CC(=O)c1ccc2ccccc2c1` the Potency was 15.8 µM (active).
In the case of `Cc1ccccc1OCC(=O)NCC(=O)OCC(=O)c1ccc2ccccc2c1`, the Potency is reported as “inactive”.
For `Oc1ccc(Br)cc1/C=N/Nc1ccccn1`, the Potency was 3.66 µM (active).
For `CCN(CC)c1ccc(NC(=O)C2CCC(CNc3c(N4CCCC4)c(=O)c3=O)CC2)c(C)c1` (stereo unspecified), the Potency was 14.6 µM (active).
In the case of `Cc1ccc(C)n1-c1nnc(N2CCC(C(=O)NCc3ccccc3Cl)CC2)s1`, the Potency is reported as 18.4 µM (active).
In the case of `Cc1ccc(C)n1-c1nnc(N2CCC(C(=O)NCc3ccc(F)cc3)CC2)s1`, the Potency is reported as 23.1 µM (active).
